The record followed here is PubChem BioAssay AID588726 (The Scripps Research Institute Molecular Screening Center, 2011).

Out of some 360,000 compounds screened, about 8,200 (2.3%) were called active. This is one part of a sample in which actives are shown more often than they occur. A number with no mark means an inactive call. No stated cut-off is given here; in the data, active means inhibition above about 27%; inactive means the rest.

The target in the experiment is Fructose-bisphosphate aldolase (Mycobacterium tuberculosis (strain ATCC 25618 / H37Rv)) (UniProt P9WQA3). Put plainly: M. tuberculosis aldolase activity blockers – biochemical, fluorescence, strain H37Rv, primary screen (AID 588726).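 Further: 0% = vehicle and 100% = reference inhibitor.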 Conditions: purified M. tuberculosis FBA, fluorescence read-out, at 1 µM, stronger effect = higher value.
Chain of Fructose-bisphosphate aldolase (Mycobacterium tuberculosis (strain ATCC 25618 / H37Rv)) (P9WQA3 whole entry, looked up): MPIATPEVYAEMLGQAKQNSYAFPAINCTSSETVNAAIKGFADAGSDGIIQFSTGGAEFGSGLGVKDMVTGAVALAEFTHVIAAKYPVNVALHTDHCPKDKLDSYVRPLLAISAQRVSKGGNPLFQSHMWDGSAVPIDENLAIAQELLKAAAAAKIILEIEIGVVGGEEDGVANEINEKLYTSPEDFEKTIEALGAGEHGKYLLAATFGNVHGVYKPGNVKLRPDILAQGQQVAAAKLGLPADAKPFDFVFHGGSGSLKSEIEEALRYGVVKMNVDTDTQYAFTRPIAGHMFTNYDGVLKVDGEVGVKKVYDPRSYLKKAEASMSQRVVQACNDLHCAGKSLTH
One may read the inhibition as the relative decrease from the control value, in per cent. As to `COc1ccc(C2CC(c3ccccc3)=NN2C(=O)c2ccc(Cl)c([N+](=O)[O-])c2)cc1` (centres undefined), the inhibition is -0.72%. In the case of `Cc1cc(=O)oc(C)c1C(=O)NC1CC(C)(C)NC(C)(C)C1` it was 0.07%.

As for `Cc1cc(C)cc(NC(=O)N2CCC(NC(=O)c3ccc(F)cc3)CC2)c1`, the inhibition is -6.06%. As for `CC(C)=CCN1CCN(Cc2ccc(Oc3ncccn3)cc2)CC1CCO` (centres undefined), the inhibition was 0.18%. In the case of `Cn1c(=O)c(Sc2ccc(Cl)cc2)c(O)c2ccccc21` it was 2%; in that of `Cc1c(C(=O)CN2CCOCC2)[nH]c2ccccc12`, -0.51%; in that of `Cn1ncc2c(N3CCCCC3)nc(NCCCO)nc21`, -2.65%.

Regarding `CC(=O)N1CCN(S(=O)(=O)c2c(F)cc(F)c(Cl)c2F)CC1`, the inhibition was -0.88%. In the case of `CN1C(C(=O)NCc2ccco2)CC2Cn3c(nc4ccccc43)C21` (centres undefined) it was 2.79%; in that of `COc1ccc(C2CC(c3cccs3)=NN2c2ccc(F)cc2)cc1OC` (centres undefined), 27.2% (active); in that of `O=C(OCc1cn([C@@H]2C[C@H](c3ccc(Cl)cc3)N(Cc3cccs3)C[C@H]2O)nn1)c1ccccc1`, 0.72%. The result for `C/C(=N\NC(=O)c1cc(-c2ccc(O)cc2)nc2ccccc12)c1cccnc1` reads 0.88%. `COc1ccc(Nc2oc(-c3ccccc3Cl)nc2C#N)cc1`: the inhibition was 14.5%. Turning to `O=C(CN1C(=O)NC2(CCCC2)C1=O)Nc1ccc(F)c(F)c1F`, the inhibition was -0.1%. Turning to `COc1ccc(C)cc1NC(=O)CSc1nnc2ccc(-c3ccccn3)nn12`, the inhibition was 5.79%. The result for `CC1CCCN(S(=O)(=O)c2ccc(-c3ccc(=O)[nH]n3)o2)C1` (centres undefined) reads 3.28%; that for `COc1ccc2[nH]c3nc(SCC(=O)NC4CC4)nnc3c2c1`, -8.79%; that for `Cc1cc(C)cc(NC(=O)CSc2ccccc2)c1`, 70.8% (active). Consider `COC(=O)C1C(=O)CC(C)(O)C(C(=O)OC)C1c1ccc2c(c1)OCO2` (centres undefined), for which the inhibition was 0.24%. Take `O=C(CN1CCOc2ccccc21)N1CCC(Cc2ccccc2)CC1`: the inhibition is 6.13%. With `Cc1cc(OCC(=O)Nc2nccs2)c2c(C)c(C)c(=O)oc2c1`, the inhibition was 5.31%. The result for `COc1ccc(C=C(C#N)C#N)c(CSc2ccccn2)c1` reads 1.22%; that for `O=C1CC2(CCCCC2)Oc2ccc(OCC(=O)N3CCOCC3)cc21`, 49.5% (active); that for `C[C@H]1CN([C@@H](C)CO)C(=O)CCCn2nncc2CO[C@@H]1CN(C)S(=O)(=O)c1cccc(C#N)c1`, 1.03%.
